A selection: hits, their analogues and other compounds. The true share with any hit is near 2.5%.
ULK1 primary = human ULK1 kinase inhibition, primary screen | actives 1.9% (n = 30,000) | AlphaScreen Atg13 phosphorylation by ULK1, luminescence | O75385 | inhibition, % at 5.96 µM; in the data active means inhibition above about 43%;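 further: 0% = median of compound wells and 100% = no enzyme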
ASK1 inh = inhibitors of human ASK1 kinase. inhibition, % at 7.44 µM. actives 0.99% (n = 22,000). Q99683. AlphaScreen MKK6 phosphorylation by ASK1, luminescence; in the data active means inhibition above about 35%;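 further: 0% = median of compound wells and 100% = no enzyme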
The depositor's hits bear a star; . = no result shown; ! = not confirmed by another sample.

SMILES	ULK1 primary	ASK1 inh
COc1ccc(CCNc2nc(Nc3ccc(N4CCOCC4)cc3)nc3c2ncn3C(C)C)cc1	-4	25
CCCNC(=O)c1cnc(Nc2cccnc2)s1	3	0
c1nc2nc(Nc3ccc(N4CCOCC4)cc3)nc(NCC3CCCO3)c2[nH]1 (centres undefined)	35	5
CN(c1ncccc1CNc1nc(Nc2ccc3c(c2)CC(=O)N3)ncc1C(F)(F)F)S(C)(=O)=O	78*	26
CNC(=O)c1ccccc1Nc1cc(Nc2ccc(N3CCN(C)CC3)cc2OC)ncc1C(F)(F)F	91*	19
COc1cc(NC(=O)c2cnc(NC3CCC(O)CC3)s2)cc(OC)c1OC (centres undefined)	7	-11
O=S(=O)(c1ccc(Nc2nccc(-c3ccccc3)n2)cc1)N1CCOCC1	-6	-9
CN1CCN(C(=O)c2ccc(-c3ncc(C(=O)NCc4nc5ccccc5[nH]4)s3)cc2)CC1	3	-14
O=C(Nc1ccc(N2CCOCC2)cc1)c1cnc(N2CCOCC2)s1	45*	4
Cc1cnc(NCCCN2CCCC2=O)nc1Nc1ccc(Oc2ccccc2)cc1	49*	11
OCCNc1nc(-c2ccccc2)nc2c1ncn2-c1ccsc1	-9	-13
CCNc1cc(C(=O)Nc2ccc(N3CCOCC3)cc2)ccn1	31	10
CC(=O)Nc1ccc(Nc2nc(-c3cccs3)nc3nc[nH]c23)cc1	-12	14
Cc1nn(C)c(C)c1-c1cc(C(=O)NCCCN2CCCC2=O)ccn1	5	-18
O=C(NCc1cccnc1)c1csc(NCc2ccc3c(c2)OCO3)n1	19	-17
CC(C)n1cnc2c(Nc3ccccc3)nc(Cl)nc21	30	-3
CC(C)n1cnc2c(Nc3ccc(N4CCOCC4)cc3)nc(-c3ccccc3)nc21	12	5
FC(F)(F)c1ccc(Nc2nccc(Nc3ccc4c(c3)OCO4)n2)cc1	-22	13
COc1ccc(-c2nc(C)cc(Nc3ccc(N4CCOCC4)cc3)n2)cn1	1	27
c1cc(Nc2nccc(Nc3ccc(N4CCOCC4)cc3)n2)ncn1	79*	13
CCCNc1nc(Nc2ccc(-n3ccnc3)cc2)nc2nc[nH]c12	41	-45
c1cncc(Nc2nc(NCc3nc4ccccc4[nH]3)c3ncn(C4CCCCC4)c3n2)c1	9	-14
C[C@@H](N)C1CCC(C(=O)Nc2ccncc2)CC1 (some centres undefined)	64*	15
COc1ccc2c(c1)CC(C(=O)Nc1ccc(-c3cn[nH]c3)cc1OCCO)CO2 (centres undefined)	6	17
Cc1ccc(-n2cc(-c3ccc(C(=O)N4CCCC4)cn3)cn2)cc1	9	.
SMILES	ULK1 primary	ASK1 inh
C=CCOCCOc1cc(-c2cn[nH]c2)ccc1NC(=O)C1COc2ccc(OC)cc2C1 (centres undefined)	18	69*
COc1cc2nc(Nc3ccc(C(F)(F)F)cc3)nc(Nc3ccccc3)c2cc1OC	-57	-20
Cc1cc(Nc2ccc(N3CCOCC3)cc2)nc(Nc2nc3ccccc3n2C)n1	-4	23
COc1cc(Nc2nc(Nc3ccc(-n4ccnc4)cc3)ncc2C)cc(OC)c1OC	60*	12
CC(C)c1nc2ccc(-c3cnn(C)c3)cc2c(=O)[nH]1	-3	-10
c1cc(Nc2cc(Nc3ccc(N4CCOCC4)cc3)ncn2)ccn1	82*	2
O=C1NC(=O)/C(=C\c2cc(Br)cc(Cl)c2O)S1	44*	.
c1cc(-n2cnc3c(Nc4ccc5c(c4)OCO5)nc(NCc4ccc5c(c4)OCO5)nc32)cs1	0	17
CC(C)NC(=O)c1cccc(NC(=O)Nc2ccc(-c3ncnc4[nH]ccc34)cc2)c1	47*	15
Cc1cnc(Nc2ccncc2)nc1NCCOc1ccccc1	50*	6
CCN(CC)c1nc(Nc2ccccc2)nc(N2CCN(Cc3ccc4c(c3)OCO4)CC2)n1	-7	13
c1cc(N2CCOCC2)ccc1Nc1nc(NC2CC2)c2ncn(C3CCCCC3)c2n1	7	32
CC(=O)c1ccc(NC(=O)COc2cccc3c2OC(C)(C)C3)cc1	-6	.
c1cncc(CNc2nc(N3CCOCC3)nc3c2ncn3C2CCCCC2)c1	2	-12
Cc1cncc2c(S(=O)(=O)N3CCCN(C(=O)CN)C[C@@H]3C)cccc12	7	4
CCN(CC)CCC(=O)N1c2ccccc2Sc2ccc(Cl)cc21	37	.
O=C(NC1CC1)c1cnc(Nc2ncccn2)s1	44*	-2
COc1cc(Nc2nc(Nc3ccccc3)c3[nH]cnc3n2)cc(OC)c1OC	65*	-10
O=C(c1cccc(Nc2nccc(-c3ccc4nc(C5CC5)[nH]c(=O)c4c3)n2)c1)N1CCCC1	80*	-26
CC(=O)Nc1ccc(Nc2cc(Nc3ccncn3)nc(N)n2)cc1	5	4
O=C(NC1CCCC1)C1CCN(C(=O)Cc2ccccc2)CC1	-2	.
CNC(=O)c1ccccc1Nc1cc(Nc2ccc(N3CCC(N(C)C)C3)cc2OC)ncc1C#N (centres undefined)	91*	24
O=C(O)CCCC[C@H]1SC[C@H]2NC(=O)N[C@H]21	100*	.
Cc1cccc2nc3c(c(=O)n12)CN(C(=O)c1ccco1)CC3	2	.
Nc1cccc(-c2nc(Nc3ccc(N4CCOCC4)cc3)c3ncn(Cc4ccc(C(F)(F)F)cc4)c3n2)c1	-31	15

Screens as filed in PubChem BioAssay.
